Drawing on PubChem BioAssay (NCATS), this text covers max response, Potency and outcome for 20 compounds.

Test [1] is described as follows: qHTS assay for small molecule antagonists of peroxisome proliferator-activated receptor delta signaling (AID 588535; active means well fitted inhibition curve with a large enough effect in the signal ratio, with a control signal flat, not every such curve was filed as active; the % refers to the signal ratio; further: potency means the concentration at half of the fitted maximal effect;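 on max response: cells co-treated with a PPAR-delta agonist as stimulator during compound exposure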). The conditions noted are these: HEK293T PPARd-UAS-bla, beta-lactamase FRET ratio, 18 h; 460 nm channel. A digest of the protocol: (§1)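 Antagonist-mode qHTS using GeneBLAzer PPAR-delta-UAS-bla HEK293T cells; compound exposure 18 hrs at 37 C over a titration. Ratiometric CCF4 fluorescence at 460/530 nm; concentration-response points fitted to the Hill equation.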
On the technique in general: qHTS replaces the single test concentration by a dilution series.

The target of test [2] is Peroxisome proliferator-activated receptor delta (Homo sapiens) (UniProt Q03181). The description is as above. The following applies: HEK293T PPARd-UAS-bla, beta-lactamase FRET ratio, 18 h; series mostly up to 76.7 µM. A digest of the protocol: as §1
Chain of Peroxisome proliferator-activated receptor delta (Homo sapiens) (Q03181 whole entry, looked up): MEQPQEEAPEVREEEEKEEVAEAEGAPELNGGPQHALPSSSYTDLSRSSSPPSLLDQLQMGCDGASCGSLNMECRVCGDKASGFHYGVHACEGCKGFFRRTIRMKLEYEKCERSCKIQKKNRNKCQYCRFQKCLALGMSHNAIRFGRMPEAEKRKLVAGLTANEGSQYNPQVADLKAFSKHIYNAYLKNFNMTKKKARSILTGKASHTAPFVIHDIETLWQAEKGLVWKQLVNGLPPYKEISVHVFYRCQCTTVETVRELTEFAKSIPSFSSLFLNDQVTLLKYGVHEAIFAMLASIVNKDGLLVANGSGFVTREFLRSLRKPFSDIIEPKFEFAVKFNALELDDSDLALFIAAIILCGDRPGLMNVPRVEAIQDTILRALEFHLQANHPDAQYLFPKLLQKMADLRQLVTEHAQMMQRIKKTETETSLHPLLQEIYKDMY
For test [3], the target named is Vitamin D3 receptor (Homo sapiens) (UniProt P11473). Briefly: qHTS assay for small molecule antagonists of vitamin D receptor signaling (AID 588541; calls by dose curve;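 further: receptor activated by calcitriol during compound treatment; on the % scale 0 is the no-effect control and ±100 the full control effect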). The following applies: HEK293T VDR-UAS-bla, beta-lactamase ratio, antagonist mode; series mostly up to 76.7 µM. A digest of the protocol:
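Antagonist-mode beta-lactamase reporter assay: HEK293T VDR-UAS-bla cells were exposed to titrated compound alongside 1-alpha,25-dihydroxyvitamin D3 at 3 nM final for 16 h. Values were normalized to the 50 nM agonist control and DMSO basal, with IC50 and efficacy from Hill equation fits.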

A short description of test [4]: qHTS assay for small molecule antagonists of retinoid X receptor alpha signaling (AID 588546; active means well fitted inhibition curve with a large enough effect in the signal ratio, with a control signal flat, not every such curve was filed as active; the % refers to the signal ratio;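 further: cells stimulated with 9-cis-retinoic acid as agonist; on the % scale 0 is the no-effect control and ±100 the full control effect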). The conditions noted are these: HEK293T RXRa-UAS-bla, beta-lactamase ratio, antagonist mode; measured here: W530 green channel, cytotoxicity proxy. A digest of the protocol:
(§2)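 Beta-lactamase reporter inhibition, read as CCF4 fluorescence ratio (ex 405, em 460/530 nm) after 2 h at RT. HEK293T UAS-bla cells, 2500/well, were stimulated with 9-cis-RA at 500 or 100 nM final alongside test compound for 18 h at 37 C.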

Test [5] has as its target Retinoic acid receptor RXR-alpha (Homo sapiens) (UniProt P19793). The test is described as above. The following applies: HEK293T RXRa-UAS-bla, beta-lactamase ratio, antagonist mode. A digest of the protocol:
as §2

The nature of test [6]: qHTS assay for cell viability of the p53RE-bla HCT-116 cell line (AID 743292). Further: on the % scale 0 is the no-effect control and ±100 the full control effect; nearly all actives have a fitted effect of over 55% in size. The following applies: p53RE-bla HCT-116 viability, ATP luminescence, 16 h; series mostly up to 95 µM. A digest of the protocol:
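Compound-exposed HCT-116 (p53RE-bla) cells, 4,000 per well, were kept 16 h at 37 C following a 5 h preincubation. Cell number was estimated from total ATP by CellTiter-Glo luminescence read after 30 min at room temperature.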

The subject of test [7] is AA1029. Briefly: qHTS profiling for inhibitors of Plasmodium falciparum proliferation (AID 504749). Further: nearly all actives have a fitted effect of over 60% in size. Further: potency means the concentration at half of the fitted maximal effect. The following applies: P. falciparum in erythrocytes, SYBR Green DNA, 72 h; series mostly up to 28.7 µM. A digest of the protocol: (§3)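 In a 72 h erythrocytic culture (37 C, humidified, 5% CO2) at 2.5% hematocrit and 0.3% starting parasitemia, compounds were tested; SYBR Green I in detergent lysis buffer stained parasite DNA overnight.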

The subject of test [8] is C2A. Described as above. The conditions noted are these: P. falciparum in erythrocytes, SYBR Green DNA, 72 h; series mostly up to 28.7 µM. A digest of the protocol: as §3
The subject of test [9] is CP194. Described as above. The conditions noted are these: P. falciparum in erythrocytes, SYBR Green DNA, 72 h; series mostly up to 28.7 µM. A digest of the protocol:
as §3

For test [10], the system named is CP203. The test is described as above. The following applies: P. falciparum in erythrocytes, SYBR Green DNA, 72 h; series mostly up to 28.7 µM. A digest of the protocol: as §3
Test [11] concerns CP215. The description is as above. The following applies: P. falciparum in erythrocytes, SYBR Green DNA, 72 h; series mostly up to 28.7 µM. A digest of the protocol: as §3
Test [12] concerns CP265. The test is described as above. The following applies: P. falciparum in erythrocytes, SYBR Green DNA, 72 h; series mostly up to 12.8 µM. A digest of the protocol:
as §3

Test [13] deals with CP266. Described as above. The following applies: P. falciparum in erythrocytes, SYBR Green DNA, 72 h; series mostly up to 12.8 µM. A digest of the protocol: as §3
For test [14], the system named is CP269. The test is described as above. The following applies: P. falciparum in erythrocytes, SYBR Green DNA, 72 h; series mostly up to 28.7 µM. A digest of the protocol: as §3
Test [15] concerns CP305. The description is as above. The following applies: P. falciparum in erythrocytes, SYBR Green DNA, 72 h; series mostly up to 28.7 µM. A digest of the protocol:
as §3

Test [16] deals with DIV30. Described as above. The conditions noted are these: P. falciparum in erythrocytes, SYBR Green DNA, 72 h; series mostly up to 28.7 µM. A digest of the protocol: as §3
Test [17] concerns P93_24. The test is described as above. The following applies: P. falciparum in erythrocytes, SYBR Green DNA, 72 h; series mostly up to 28.7 µM. A digest of the protocol: as §3
Test [18] deals with PAD. The description is as above. The following applies: P. falciparum in erythrocytes, SYBR Green DNA, 72 h; series mostly up to 28.7 µM. A digest of the protocol: as §3
Test [19] deals with PC49. The test is described as above. The conditions noted are these: P. falciparum in erythrocytes, SYBR Green DNA, 72 h; series mostly up to 28.7 µM. A digest of the protocol: as §3
Test [20] deals with TAB165. The test is described as above. The following applies: P. falciparum in erythrocytes, SYBR Green DNA, 72 h; series mostly up to 28.7 µM. A digest of the protocol:
as §3

“And” between values parts separate entries of the source, which are not always exact repeats. Identical values can stand only once. Results filed as inconclusive are left out. The source made the active and inactive calls. Unless noted, the call rests on the fitted dose curve; in most records, active means well fitted curve in the direction sought with a large enough effect; inconclusive means small, poorly fitted or top-dose-only effect, or another doubt; inactive means no such curve, though single readings can be large; an effect the other way counts as inactive or inconclusive.

Chain of Retinoic acid receptor RXR-alpha (Homo sapiens) (P19793 whole entry, looked up): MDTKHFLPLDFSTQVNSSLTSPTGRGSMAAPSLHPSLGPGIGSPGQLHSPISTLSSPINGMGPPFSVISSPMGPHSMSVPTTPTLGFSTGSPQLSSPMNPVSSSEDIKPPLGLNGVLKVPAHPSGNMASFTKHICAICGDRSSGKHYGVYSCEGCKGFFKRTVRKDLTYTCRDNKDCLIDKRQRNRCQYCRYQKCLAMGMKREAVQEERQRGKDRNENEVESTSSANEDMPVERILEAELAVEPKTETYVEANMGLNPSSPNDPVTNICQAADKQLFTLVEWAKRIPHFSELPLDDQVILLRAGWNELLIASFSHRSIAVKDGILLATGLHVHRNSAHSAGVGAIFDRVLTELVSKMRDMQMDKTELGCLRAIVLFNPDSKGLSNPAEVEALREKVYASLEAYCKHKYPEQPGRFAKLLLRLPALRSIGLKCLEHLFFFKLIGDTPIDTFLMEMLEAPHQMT
Chain of Vitamin D3 receptor (Homo sapiens) (P11473 whole entry, looked up): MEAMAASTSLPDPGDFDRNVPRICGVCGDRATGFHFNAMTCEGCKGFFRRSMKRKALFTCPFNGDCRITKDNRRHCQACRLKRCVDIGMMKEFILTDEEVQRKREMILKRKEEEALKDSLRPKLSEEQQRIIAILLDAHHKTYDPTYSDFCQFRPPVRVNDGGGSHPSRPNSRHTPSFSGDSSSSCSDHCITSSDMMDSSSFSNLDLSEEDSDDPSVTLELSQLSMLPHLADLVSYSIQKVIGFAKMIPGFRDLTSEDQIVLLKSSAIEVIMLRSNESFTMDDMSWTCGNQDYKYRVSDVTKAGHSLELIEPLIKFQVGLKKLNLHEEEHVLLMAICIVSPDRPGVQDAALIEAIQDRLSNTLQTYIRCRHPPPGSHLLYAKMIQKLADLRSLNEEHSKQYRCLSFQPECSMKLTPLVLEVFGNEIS

Regarding `CNC(=O)CSP(=S)(OC)OC`, the max response is 27.9% in test [1], 1.7% in test [4] and -6.5% (inactive) in [5]. The Potency entry in test [2] and in [6] was “inactive” throughout. The result in [3] was inactive.
As for `COc1cc(N)c(Cl)cc1C(=O)N[C@@H]1CN2CCC1CC2`, the Potency entry in test [7], in [8], in test [9], in test [10], in test [11] and in test [12] was “inactive” each time. Also, the Potency result in test [13], in test [14], in test [15], in test [16], in test [17] and in test [18] was “inactive” each time. The Potency entry in test [19] and in test [20] was “inactive” in each case.
Consider `O=C1C=C2C=CC3C[C@@]2(O1)C1CCCCN31` (some centres undefined), for which the Potency is 12.6 µM (active) in [7]; 12.6 µM (active) in [8]; 10.7 µM (active) in test [11]; 10.7 µM (active) in test [13]; 15.1 µM (active) in test [14]; 13.5 µM (active) in test [16]. For the same compound, the Potency in test [17] was 12.6 µM (active); in [18], 12.6 µM (active); in test [19], 10 µM (active); in [20], 11.2 µM (active).
As to `CCCCCCCCCc1ccc(O)cc1`, the max response in test [1] is -9.37% and -27.9%; in test [4], -16.1%; in test [5], 0.938% (inactive). The Potency result in test [2] and in [6] was “inactive” each time. Also, the outcome in test [3] was inactive.
As for `O=C1C(Cl)=C(Cl)C(=O)C(Cl)=C1Cl`, in test [1], the max response is -78.9%. Further, the Potency in [2] is 12.6 µM (active).
Take `N#Cc1c(Cl)cccc1Cl`: the max response in test [1] is 41.3%; in test [4], -15.4%; in test [5] it was 2.12% (inactive). In addition, the Potency result in test [2] and in test [6] was “inactive” throughout.
As to `CCC(C)C1O[C@]2(C=CC1C)CC1CC(C/C=C(\C)[C@H](OC3CC(OC)C(O[C@H]4CC(OC)[C@@H](O)C(C)O4)C(C)O3)[C@@H](C)/C=C/C=C3\COC4C(O)C(C)=C[C@H](C(=O)O1)[C@@]34O)O2` (some centres undefined), the Potency in [7] was 11.2 µM (active); in test [8] it was 12.6 µM (active); in test [9] it was 12 µM (active); in test [10] it was 13.5 µM (active); in [11], 13.5 µM (active); in test [12], 8.91 µM (active). In addition, the figures for the Potency in test [14], in [15] and in test [20] were 15.1 µM (active), 12 µM (active) and 12.6 µM (active), respectively.
As for `CC([C@H](O)c1ccccc1)N(C)C` (some centres undefined), the Potency result in [7], in [8], in test [9], in [10], in test [11] and in test [12] was “inactive” each time. The Potency result in test [13], in [14], in test [15], in [16], in test [17] and in [18] was “inactive” each time. In addition, the Potency entry in test [19] and in test [20] was “inactive” throughout.
For the compound `CNC(C)[C@@H](O)c1ccccc1` (some centres undefined), the Potency entry in [7], in [8], in test [9], in test [10], in test [11] and in [12] was “inactive” throughout. Also, the Potency entry in [13], in [14], in [15], in test [16], in [17] and in test [18] was “inactive” in each case. Also, the Potency result in test [19] and in test [20] was “inactive” in each case.
Regarding `CNC(=O)Oc1cccc2c1OC(C)(C)O2`, the values for the max response in [1], in test [4] and in test [5] were 28.5%, -10.6% and -16.4% (inactive), respectively. In addition, the Potency entry in test [2] and in test [6] was “inactive” throughout. Further, the result in test [3] was inactive.
In the case of `CCCCSP(=O)(SCCCC)SCCCC`, the max response in test [1] was -5.76%. Moreover, the Potency entry in test [2] was “inactive”. In addition, the outcome in test [3] was inactive.
In the case of `O=C(O)COc1cc(Cl)c(Cl)cc1Cl`, the max response in [1] is 15.2%; in test [4] it was 20.3%; in test [5] it was -33.7% (inactive). Further, the Potency entry in test [2] and in [6] was “inactive” in each case. In addition, the outcome in test [3] was inactive.
Regarding `CC(C)OC(=O)Nc1cccc(Cl)c1`, the max response is 2.77% in [1], -4.63% in test [4] and 4.34% (inactive) in test [5]. Moreover, the Potency entry in test [2] and in test [6] was “inactive” in each case. The result in [3] was inactive.
As to `CCC(=O)Nc1ccc(Cl)c(Cl)c1`, in test [3], the result was inactive. Moreover, the max response in [4] is -13.9%; in [5], -5.6% (inactive). Besides, the Potency entry in test [6] was “inactive”.
With `CC(C)N1C(=O)c2ccccc2NS1(=O)=O`, the max response in [1] is 55.3%; in test [4], -4.57%; in [5], 0.0964% (inactive). In addition, the Potency entry in test [2] and in test [6] was “inactive” throughout. Besides, the outcome in test [3] was inactive.
For `CCc1cccc(C)c1N(C(=O)CCl)C(C)COC` (centres undefined), in test [3], the outcome was inactive. In addition, the results for the max response in [4] and in test [5] were 0.387% and -18.8% (inactive), respectively. For the same compound, in test [6], the Potency entry is “inactive”.
Turning to `COP(N)(=O)SC` (centres undefined), the max response in test [1] is 57.3% and -26.4%; in test [4], -17.3% and -16.5%; in test [5], -4.89% (inactive) and -18.9% (inactive). Besides, the Potency entry in test [2] and in [6] was “inactive” throughout. Also, the result in [3] was inactive.
As for `COc1nc(NC(C)C)nc(NC(C)C)n1`, the results for the max response in test [1], in test [4] and in test [5] were 7.33%, -4.65% and -8.1% (inactive), respectively. In addition, the Potency result in [2] and in test [6] was “inactive” each time. Further, in test [3], the result was inactive.
For `CC(C)Nc1nc(Cl)nc(NC(C)C)n1`, the max response in test [1] was 16.2%; in test [4] it was -10.2%; in [5] it was -2.39% (inactive). Besides, the Potency entry in test [2] and in [6] was “inactive” throughout. Further, the result in test [3] was inactive.
Consider `CC(C)(C)C(=O)C(Oc1ccc(Cl)cc1)n1cncn1` (centres undefined), for which the max response was -36.1% and 32.9% in test [1]; 2.99% and 5.39% in [4]; 0.375% (inactive) and -49.7% (inactive) in test [5]. The Potency result in [2] and in test [6] was “inactive” each time. Moreover, in test [3], the result was inactive.
